Shown are actives, neighbours in structure and some others; about 15% of the full set was active somewhere.
Pf growth 96h: P. falciparum growth inhibition at 96 hours; hit rate 6.9% among 320,000; P. falciparum luciferase reporter growth, 96 h; AID 504834; Potency, µM (doses to about 28.7 µM), usual class: inhibitors
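Compounds incubated with erythrocytes infected by luciferase-expressing P. falciparum (2% hematocrit, 0.05% parasitemia final) for 96 hours, 37 C in 5% CO2. Growth inhibition scored as decreased luciferase luminescence.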
Pf growth 48h: P. falciparum growth inhibition at 48 hours (one generation). hit rate 5.9% among 310,000. Potency, µM (titrated, usually from 28.7 µM), hits mostly inhibitors. AID 504832. P. falciparum luciferase growth in erythrocytes, 48 h
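Luminescence readout; reporter = integrated firefly luciferase in P. falciparum. RBC culture at 2% hematocrit, 0.1% parasitemia final, 37 C/5% CO2; decreased signal taken as growth inhibition.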
HCV inh: blocks hepatitis C virus; Potency, µM (series often up to 41.8 µM), most hits filed as inhibitors; Huh7.5.1 HCVcc-Cre infection, luciferase reporter, 44 h; hit rate 3.4% among 340,000
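Reporter virus HCVcc-Cre (~0.5 moi) infects cells exposed to compound; seeding density 1,000 cells/well with 4 h settling beforehand. Luminescence, 15 sec read, taken 44 h post-infection following a 15 min RT substrate incubation.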
HCMV inh: human cytomegalovirus inhibition; HFF cells, HCMV-luciferase reporter, 72 h; hits give low values; activity change, negative = inhibition, % at 57.5 µM; hit rate 4.5% among 410,000; AID 1259415; in the data active means activity change below about -60%; inconclusive means no clear call, values can overlap the other calls; inactive means above about -39%
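Cell-based, HFFs, 1000 cells/well, 16 h 37C; cpds in DMSO + HCMV-luc, MOI 1 PFU/cell; 72 h 37C; OneGlo luminescence after 5 min RT; norm. to buffer vs Salinomycin 10uM.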
Sm TGR block: S. mansoni TGR enzyme inhibition | Q962Y6 | purified TGR, DTNB reduction, TNB absorbance 405 nm | Potency, µM (titrated, usually from 114 µM), usual class: inhibitors | hit rate 3% among 360,000 | AID 485364; further: nearly all actives have a fitted effect of over 60% in size
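First, TGR (20 nM dispensed) and NADPH were mixed with compound. Second, a 15 min room-temperature incubation followed. Third, further NADPH and then DTNB were added to start the reaction. Finally, TNB absorbance was monitored kinetically.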
SARS PLP yeast: inhibitors of SARS-CoV papain-like protease in yeast; AID 485353; Potency, µM (doses to about 32.9 µM), most hits filed as activators; hit rate 0.19% among 330,000; S. cerevisiae expressing SARS-CoV PLpro, growth rescue; calls by dose curve; further: nearly all actives have a fitted effect of over 55% in size
A number is an active result; – = inactive; ? = inconclusive; · = no result given; ! = repeats disagree; [ ] = remark or other dose. Unless noted, the call rests on the fitted dose curve; in most records, active means well fitted curve in the direction sought with a large enough effect; inconclusive means small, poorly fitted or top-dose-only effect, or another doubt; inactive means no such curve, though single readings can be large; an effect the other way counts as inactive or inconclusive.

SMILES | Pf growth 96h | Pf growth 48h | HCV inh | HCMV inh | Sm TGR block | SARS PLP yeast
COc1ccc(CC(=O)Nc2ccc(S(=O)(=O)Nc3cc(C)nc(C)n3)cc2)cc1OC | · | · | · | – | · | ·
COc1ccc2cc3c(N)nn(C(=O)Cc4c[nH]c5ccccc45)c3nc2c1 | ? | ? | ? | – | – | –
Cc1ccc(CNc2nc3ccccc3c3nc(-c4cccc(C)c4)nn23)cc1 | · | · | · | – | – | ·
CCOC(=O)C1CCN(C(=O)C(CC)c2ccccc2)CC1 (configuration not stated) | – | – | – | – | · | –
COc1ccc(OC)c(-c2cc(C(=O)Nc3c(C)nn(Cc4ccccc4C)c3C)no2)c1 | – | 5.2µM | 3.2µM | – | – | –
CN(C)S(=O)(=O)n1cc(/C=C(\NC(=O)c2ccccc2Cl)C(=O)NCCCn2ccnc2)c2ccccc21 | – | ? | – | -105! | – | –
O=C1O[C@@H]([C@H](O)CO)C(O)=C1O | · | · | – | – | · | ·
CCN(CC)CCSc1nnc2c3ccccc3n(CCc3ccccc3)c2n1 | ? | ? | 10µM | -79 | – | –
CC(C)(C)[C@H](NC(=O)c1ccc(N)c(Cl)c1)C(=O)N1CCC[C@H]1C(=O)N[C@H](C#N)CC(=O)O | · | · | · | – | · | ·
COc1ccc(C2/C=C\CN(C(=O)CC(C)(C)C)CC(=O)N2Cc2ccc(F)cc2)cc1 (configuration not stated) | ? | ? | 5µM | – | – | –
CN(CCNC(=O)c1ccc(CS(=O)(=O)c2ccc(Br)cc2)o1)CCc1ccccc1 | ? | – | – | – | – | –
C/C(=N\N(Cc1ccccc1)c1ccccc1)c1cccnc1 | 13µM | 8.3µM | – | – | – | –
CCCn1c(N)c(N(CCOC)C(=O)c2cc(Cl)nc3ccccc23)c(=O)[nH]c1=O | – | – | – | – | – | –
CCOC(=O)C1(C)NC(c2ccco2)C2C(=O)N(CC)C(=O)C21 (configuration not stated) | 2.9µM | – | – | – | – | –
COc1ccc(C2/C=C\CN(S(=O)(=O)/C=C/c3ccccc3)CC(=O)N2Cc2ccc(F)cc2)cc1 (configuration not stated) | ? | ? | – | – | – | –
O=C(Oc1ccc2ccc(=O)oc2c1)c1ccccc1 | 9.3µM | – | – | – | – | –
CC(C)(C)c1ccc(C(=O)NNc2cc(N3CCOCC3)nc(N3CCOCC3)n2)cc1 | – | 12µM | ? | – | – | –
CCCN1C[C@@H](C)[C@@H](OC)CN(C)C(=O)c2ccc(NC(=O)c3cccc(F)c3)cc2OC[C@H]1C | · | · | · | – | · | ·
CC1(c2ccc3ccccc3c2)NC(=O)N(CC(=O)N2CCCC(C(F)(F)F)C2)C1=O (configuration not stated) | ? | – | – | – | – | –
CC(=O)c1ccc(N2CCN(c3ccc(S(=O)(=O)NCCN(C)C)cc3[N+](=O)[O-])CC2)cc1 | ? | ? | ? | – | – | –
CC(=O)Oc1ccc(C(=O)NC(C)CCc2ccccc2)cc1 (configuration not stated) | – | – | – | – | – | –
N#Cc1ccccc1OCCOCCNC1CCCC1 | – | – | – | – | – | –
COc1ccccc1-n1c(=O)oc2ccc(Cl)cc2c1=O | – | ? | ? | -95 | – | –
Cc1ccc(S(=O)(=O)Cn2nnnc2CN(Cc2ccco2)CC2CCCO2)cc1 (configuration not stated) | 4.1µM | ? | – | – | 28µM | –
COc1ccccc1NS(=O)(=O)c1cccc(NC(=O)C2CC2)c1 | ? | ? | – | – | – | –
SMILES | Pf growth 96h | Pf growth 48h | HCV inh | HCMV inh | Sm TGR block | SARS PLP yeast
COc1ccc(S(=O)(=O)N2CCOC23CCN(S(=O)(=O)c2cc(C)ccc2OC)CC3)cc1 | – | ? | – | – | ? | ·
C(=N/Nc1nc(-c2ccccc2)cc(-c2ccccc2)n1)/c1cccnc1 | – | ? | ? | – | – | –
Cc1ccc2cc(CN(CC3CCCO3)C(=S)NCc3ccco3)c(=O)[nH]c2c1C (configuration not stated) | – | ? | ? | -63 | – | –
O=C(Nc1cccc(S(=O)(=O)N2CCCCC2)c1)C1CC(=O)N(Cc2ccccc2)C1 (configuration not stated) | ? | 13µM | – | – | – | –
O=C1C(=O)N(C2CCN(C(=O)c3cccc(Cl)c3)CC2)CCN1Cc1ccc(F)cc1 | · | · | · | – | – | ·
COc1ccc2c(c1)CCc1c(C(=O)Nc3c(C)nn(Cc4ccc(C)cc4)c3C)noc1-2 | · | · | · | -96 | – | ·
Cc1ccc(C[n+]2c(-c3ccc(C)cc3)cc(-c3ccc(C)cc3)cc2-c2ccc(C)cc2)cc1 | ? | 0.33µM | 2.2µM | · | – | –
C=CCNC(=O)c1ccc(C2SCC(=O)N2Cc2ccco2)cc1 (configuration not stated) | ? | – | – | – | 28.2µM | –
CCNc1nc(SCC(N)=O)nc2sc3c(c12)CCN(C)C3 | 1.04µM | ? | – | – | – | –
CCNc1nc(NC(C)(C)C)nc(Oc2ccc(=O)n(C)n2)n1 | · | · | · | – | – | ·
Cc1nn(Cc2ccccc2)c(C)c1NC(=O)c1noc2c1CCc1ccccc1-2 | – | · | ? | · | – | –
CCOC1=C2[C@H](c3ccccc3)N(S(=O)(=O)c3ccc(C)cc3)[C@H](C(C)C)[C@H]2C(C#N)(C#N)C(C#N)(C#N)C1 | · | · | · | -76 | · | ·
C[n+]1ccccc1/C=C/c1ccc([N+](=O)[O-])cc1 | – | 1.3µM | 10µM | – | – | –
Cc1ccc(Cn2nc(C)c(NC(=O)c3cc(-c4ccc5c(c4)OCO5)on3)c2C)cc1 | – | ? | ? | -60 | – | –
COc1ccc(C(=O)/C=C/c2cn(CC(O)CN3CCCCCC3)c3ccccc23)cc1OC (configuration not stated) | · | · | · | -90.9 | – | ·
Cc1ccc2ccccc2c1NC(=O)c1ccco1 | – | –[0.00184 µM] | – | – | – | –
COc1cc(/C=N/NC(=S)NCc2ccccc2)ccc1OCC#N | – | – | – | – | – | –
Cc1oc(-c2cccc(Cl)c2)nc1CS(=O)(=O)CC(=O)NC1CC1 | ? | – | – | – | 39.8µM | –
Cc1ccc(C(=O)N2CCC3(CC2)Oc2ccc(F)cc2C(=O)C32CC(c3cccnc3)=NO2)s1 (configuration not stated) | 13.1µM | 9.28µM | – | – | – | –
CCn1c([N+](=O)[O-])nc2c1c(=O)[nH]c(=O)n2C | ? | – | 11µM | -98 | 25µM | –
Cc1cc([N+](=O)[O-])ccc1NC(=O)c1cccc(NC(=O)C(C)C)c1 | –[5.75 µM] | – | 11.2µM | – | – | –
COC(=O)C(Cc1cnc[nH]1)NC(=O)C1CCC(=O)N1 (configuration not stated) | – | – | – | – | – | –
c1ccc(-c2nc(-c3ccco3)n3ccccc23)cc1 | – | – | ? | – | 11.2µM | –
CN(C)S(=O)(=O)c1ccc(NC(=O)C2CC(=O)N(Cc3ccccc3)C2)cc1 (configuration not stated) | – | – | – | – | – | –
CCCC(=O)NC(c1ccccc1OC)c1ccc2cccnc2c1O (configuration not stated) | ? | 1.7µM | 3.5µM | · | – | –
Cc1ccc2c(C)c(C(=O)Nc3nnc(C)s3)oc2c1 | · | – | – | -99 | – | –
Cc1nc(SCc2ccccc2)c(C(F)(F)F)c(=O)[nH]1 | 5.2µM | – | – | – | – | –
Cn1c(=O)c2sccc2n2c(CCCC(=O)NCc3ccccc3)nnc12 | · | · | · | – | – | ·
